Screens as filed in PubChem.
The list is not random: actives were taken first. Their share in the collection is about 18%.
TDP1 block – blocks human tyrosyl-DNA phosphodiesterase 1; Q9NUW8; recombinant TDP1, AlphaScreen DNA substrate cleavage; Potency, µM (top dose mostly 130 µM), usual class: inhibitors; actives 0.28% (n = 350,000); AID 485290; note: nearly all actives have a fitted effect of over 40% in size
Target sequence (Q9NUW8 whole entry, looked up): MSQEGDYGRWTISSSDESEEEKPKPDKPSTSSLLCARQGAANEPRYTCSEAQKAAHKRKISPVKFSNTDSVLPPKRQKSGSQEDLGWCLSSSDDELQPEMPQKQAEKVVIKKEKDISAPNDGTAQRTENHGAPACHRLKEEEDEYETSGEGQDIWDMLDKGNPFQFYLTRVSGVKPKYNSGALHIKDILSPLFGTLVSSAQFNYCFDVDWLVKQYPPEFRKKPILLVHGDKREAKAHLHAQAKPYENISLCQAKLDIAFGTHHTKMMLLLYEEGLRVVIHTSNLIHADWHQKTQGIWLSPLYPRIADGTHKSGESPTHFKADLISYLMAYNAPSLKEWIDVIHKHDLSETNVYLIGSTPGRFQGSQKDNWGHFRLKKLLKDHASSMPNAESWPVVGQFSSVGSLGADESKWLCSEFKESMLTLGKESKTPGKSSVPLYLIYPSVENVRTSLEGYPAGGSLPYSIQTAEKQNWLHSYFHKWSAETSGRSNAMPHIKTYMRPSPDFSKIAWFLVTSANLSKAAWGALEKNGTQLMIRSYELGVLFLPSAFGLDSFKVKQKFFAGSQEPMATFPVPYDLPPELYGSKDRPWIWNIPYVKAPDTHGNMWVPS
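Recombinant E. coli-expressed Tdp1 (1 nM) preincubated with compound 15 min at RT, then 5'-biotin/3'-phosphotyrosine-FITC DNA substrate (15 nM) added for 5 min. AlphaScreen beads (10 ug/ml) added, 10 min RT; tyrosine-FITC cleavage read as signal loss.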
DT40 TDP1 CPT – DT40-hTDP1 cell growth loss with CPT; chicken DT40 Tdp1-/-;hTDP1 cells + 20 nM CPT, ATP luminescence, 48 h; Potency, µM (highest dose often 46.2 µM), actives largely listed as inhibitors; actives 12% (n = 420,000); note: nearly all actives have a fitted effect of over 55% in size
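Chicken DT40 Tdp1-/- cells stably complemented with human TDP1 were seeded at 400 cells/well in medium containing 20 nM camptothecin, exposed to pin-transferred compounds, and grown at 37 °C for at least 48 hr. Viability was read as ATP luminescence.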
IL-1B inflam inh – inflammasome signaling inhibition, IL-1 beta readout. THP-1 LPS/ATP IL-1B secretion, AlphaLISA, 16 h; stronger effect = lower value. activity change, % at 57.5 µM. actives 4.7% (n = 360,000). AID 743279; in the data active = activity change below about -50%; inconclusive = mostly about -30% to -49%
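Secreted IL-1B measured by AlphaLISA bead assay after 16 h compound exposure of THP-1 cells; compounds (final up to 57.5 uM) added 1 h before LPS (250 ng/mL) and ATP (1.25 mM) stimulation; lower signal means less secretion.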
DT40 TDP1 no CPT – qHTS for Inhibitors of human tyrosyl-DNA phosphodiesterase 1 (TDP1): qHTS in cells in absence of CPT. DT40 Tdp1-/- hTDP1 cells, no CPT, ATP luminescence, 48 h. Potency, µM (doses to about 46.2 µM), most hits filed as inhibitors. actives 15% (n = 420,000). AID 686978, 2013; note: nearly all actives have a fitted effect of over 55% in size
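Seeded 400 DT40-hTDP1 cells/well (vehicle DMSO, no 20 nM CPT); pinned compounds; ≥48 hr at 37 °C; CellTiter-Glo luminescence as viability measure.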
CtBP-E1A blk – CtBP/E1A binding inhibition; AlphaScreen GST-E1A/His-CtBP binding, 1536-well; stronger effect = lower value; activity change, % (no concentration beside the values); actives 0.49% (n = 340,000); AID 651724; in the data active = activity change below about -65%; inconclusive = mostly about -30% to -63%
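AlphaScreen with 125 nM GST-E1A and 125 nM His-CtBP (5X stocks) in Tris pH 8.0, 300 mM NaCl, BSA, Tween 20, TCEP. Compounds preincubated 2 h at 37 deg C, then glutathione donor/nickel acceptor beads added for 1 h at 37 deg C in dark.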
Six1-Eya2 blk – inhibitors of human Six1/Eya2 interaction | Q15475+O00167 | AlphaScreen GST-Six1/His-Eya2 binding, biochemical; stronger effect = lower value | activity change, % (test concentration not listed) | actives 0.56% (n = 360,000) | AID 651725; in the data active = activity change below about -65%; inconclusive = mostly about -30% to -63%
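GST-Six1 + His-Eya2 (5X stock: 250/500 nM); Tris pH 8.0, 300 mM NaCl, 0.05% BSA, 0.02% Tween 20; GSH donor/Ni acceptor beads; 1 h 37 °C dark; AlphaScreen readout.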
Hits are given with their value; . = inactive; ? = inconclusive; / = no result shown. Unless noted, calls come from the whole dose curve; as a rule, active = well fitted curve in the direction sought with a large enough effect; inconclusive = small, poorly fitted or top-dose-only effect, or another doubt; inactive = no such curve, though single readings can be large; an effect the other way counts as inactive or inconclusive.

SMILES	TDP1 block	DT40 TDP1 CPT	IL-1B inflam inh	DT40 TDP1 no CPT	CtBP-E1A blk	Six1-Eya2 blk
CCCn1c(=N)n(CCOc2ccc(OC)cc2)c2ccccc21	.	16µM	-58	18µM	.	.
O=C1C=CC(=O)N1c1ccc(OC(F)F)cc1	.	0.41µM	-91	0.65µM	.	.
CCCCN1C(=O)/C(=C/C=C2\N(C)c3ccccc3C2(C)C)SC1=S	.	/	/	/	/	/
CCn1c(=NC(=O)c2ccc(S(=O)(=O)N3CCOCC3)cc2)sc2cccc(OC)c21	.	14.6µM	.	13µM	.	.
COc1ccc(NC(=O)c2cc(Br)ccc2Cl)c(OC)c1	.	.	.	.	.	.
COc1ccc(C(=O)N2CCCC2(C#N)c2ccccc2)cc1[N+](=O)[O-] (centres undefined)	/	18.4µM	.	10.3µM	/	.
CCN(CCCNC(=O)C1CCN(S(=O)(=O)N2CCOCC2)CC1)c1cccc(C)c1	.	?	.	16µM	.	.
CC/C(=N\NC(=O)c1nnn(-c2nonc2N)c1-c1ccc2c(c1)OCO2)c1ccccc1	.	?	.	.	.	.
COc1ccc(-c2cc(=O)oc3c(C)c(OCC(=O)N[C@@H](Cc4ccc(O)cc4)C(=O)O)ccc23)cc1	/	.	.	.	.	.
CCOC(=O)C1(CC2CCCCO2)CCN(S(=O)(=O)c2ccsc2)CC1 (centres undefined)	.	.	.	.	.	.
Cc1cc(C)cc(Nc2cc(C(=O)NC3CCC(C)CC3)c3ccccc3n2)c1 (centres undefined)	.	?	/	9.2µM	/	/
O=C(CCc1ccccc1Cl)N1CCN(S(=O)(=O)c2ccccc2)CC1	.	?	.	.	/	.
COc1ccc(C(=O)OCC(=O)c2ccc(CNC(C)=O)s2)cc1	.	.	.	.	.	.
Cc1c(Cc2ccccc2)c(=O)oc2cc(OCc3ccc(C(=O)O)cc3)ccc12	.	.	.	.	.	.
COc1ccc(/C=C\C(=O)CC(O)(c2ccccc2)C(F)(F)F)cc1 (centres undefined)	.	16.4µM	-74.2	14.6µM	.	.
Cc1cc(S(=O)(=O)N2CCN(C(=O)c3ccco3)CC2)ccc1F	.	.	.	.	.	.
Cc1c(C(=O)N2CCC(Cc3ccccc3)CC2)sc2ncnc(NCc3ccccn3)c12	/	?	/	.	/	/
COc1ccc(CN2CCOc3ccc(CN4CCC(Oc5cccnc5)CC4)cc3C2)cc1	/	21µM	/	.	/	/
CCOc1ccc(NC(=O)NC23CC4CC(CC(C4)C2)C3)cc1	.	21µM	-67	23µM	.	.
Cc1ccc(N/C(N)=N/c2nc(CSc3nnc(C)s3)cc(=O)[nH]2)c(C)c1	.	0.65µM	.	0.82µM	/	.
CN(C(=O)c1cccc(NC(=O)Cc2ccc(NC(=O)C3CCCN(C(=O)CCc4ccccc4)C3)cc2)c1)C1CC1 (centres undefined)	/	?	.	16.4µM	.	.
CCCCCCSc1ccc(-c2nc3ccc(Cl)cn3c2NCCCC)cc1OC	.	?	.	?	.	.
Cc1ccccc1C(=O)NNC(=S)NC(=O)c1cccs1	.	21µM	.	18µM	/	.
CCOc1ccc(/C=N/OCC(=O)NC(c2ccccc2)c2ccccc2)cc1	.	.	.	?	.	.
N#Cc1cn(CC(=O)N2CCc3ccccc3C2)c2ccccc12	.	.	.	?	.	.
SMILES	TDP1 block	DT40 TDP1 CPT	IL-1B inflam inh	DT40 TDP1 no CPT	CtBP-E1A blk	Six1-Eya2 blk
O=S(=O)(c1ccccc1C(F)(F)F)N1CCN(c2nc(-c3cccs3)nc3ccccc23)CC1	.	13µM	/	11µM	/	/
Cc1ccc2cc(C#N)c(N3CCN(C(=O)c4cccs4)CC3)nc2c1	/	?	.	21µM	.	.
O=C(Nc1ccc(F)cc1F)c1ccc(S(=O)(=O)NCc2ccco2)cc1	.	?	.	.	.	.
Cc1nn(Cc2ccc(Cl)c(Cl)c2)c(C)c1NC(=O)c1cc(CC(C)C)on1	.	18µM	.	23µM	.	.
Cc1ccc(/C=N/NC(=O)CCCOc2ccc(Cl)cc2Cl)cc1	.	8.2µM	-77	10µM	.	.
Cc1cccc(C(=O)NC(=S)Nc2ccc(S(=O)(=O)N(C)c3ccccc3)cc2)c1	.	?	.	13µM	.	.
COc1cccc(CNC(=O)CCC2CCCN(c3cc(C)nc(N)n3)C2)c1 (centres undefined)	.	.	.	.	.	.
